Sampled rows, rich in hits. Any-hit rate of the full collection: about 3.6%.
NadD block – blocks S. aureus nicotinate mononucleotide adenylyltransferase; purified NadD enzyme, colorimetric absorbance read-out; inhibition, % at 20 µM; 360,000 compounds, 0.78% hits; in the data active = inhibition above about 26%
FAS-TE inh – inhibitors of human fatty acid synthase thioesterase domain. recombinant FAS-TE, OMFH fluorogenic substrate, fluorescence endpoint. P49327. 360,000 compounds, 0.67% hits. inhibition, % at 15 µM;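 active = compounds whose normalised, plate-corrected inhibition of enzyme fluorescence in the single-dose primary screen is 50% or more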;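 also: 0% = DMSO with enzyme and 100% = substrate without enzyme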
Target sequence (P49327 whole entry, looked up, the tested form may be a part): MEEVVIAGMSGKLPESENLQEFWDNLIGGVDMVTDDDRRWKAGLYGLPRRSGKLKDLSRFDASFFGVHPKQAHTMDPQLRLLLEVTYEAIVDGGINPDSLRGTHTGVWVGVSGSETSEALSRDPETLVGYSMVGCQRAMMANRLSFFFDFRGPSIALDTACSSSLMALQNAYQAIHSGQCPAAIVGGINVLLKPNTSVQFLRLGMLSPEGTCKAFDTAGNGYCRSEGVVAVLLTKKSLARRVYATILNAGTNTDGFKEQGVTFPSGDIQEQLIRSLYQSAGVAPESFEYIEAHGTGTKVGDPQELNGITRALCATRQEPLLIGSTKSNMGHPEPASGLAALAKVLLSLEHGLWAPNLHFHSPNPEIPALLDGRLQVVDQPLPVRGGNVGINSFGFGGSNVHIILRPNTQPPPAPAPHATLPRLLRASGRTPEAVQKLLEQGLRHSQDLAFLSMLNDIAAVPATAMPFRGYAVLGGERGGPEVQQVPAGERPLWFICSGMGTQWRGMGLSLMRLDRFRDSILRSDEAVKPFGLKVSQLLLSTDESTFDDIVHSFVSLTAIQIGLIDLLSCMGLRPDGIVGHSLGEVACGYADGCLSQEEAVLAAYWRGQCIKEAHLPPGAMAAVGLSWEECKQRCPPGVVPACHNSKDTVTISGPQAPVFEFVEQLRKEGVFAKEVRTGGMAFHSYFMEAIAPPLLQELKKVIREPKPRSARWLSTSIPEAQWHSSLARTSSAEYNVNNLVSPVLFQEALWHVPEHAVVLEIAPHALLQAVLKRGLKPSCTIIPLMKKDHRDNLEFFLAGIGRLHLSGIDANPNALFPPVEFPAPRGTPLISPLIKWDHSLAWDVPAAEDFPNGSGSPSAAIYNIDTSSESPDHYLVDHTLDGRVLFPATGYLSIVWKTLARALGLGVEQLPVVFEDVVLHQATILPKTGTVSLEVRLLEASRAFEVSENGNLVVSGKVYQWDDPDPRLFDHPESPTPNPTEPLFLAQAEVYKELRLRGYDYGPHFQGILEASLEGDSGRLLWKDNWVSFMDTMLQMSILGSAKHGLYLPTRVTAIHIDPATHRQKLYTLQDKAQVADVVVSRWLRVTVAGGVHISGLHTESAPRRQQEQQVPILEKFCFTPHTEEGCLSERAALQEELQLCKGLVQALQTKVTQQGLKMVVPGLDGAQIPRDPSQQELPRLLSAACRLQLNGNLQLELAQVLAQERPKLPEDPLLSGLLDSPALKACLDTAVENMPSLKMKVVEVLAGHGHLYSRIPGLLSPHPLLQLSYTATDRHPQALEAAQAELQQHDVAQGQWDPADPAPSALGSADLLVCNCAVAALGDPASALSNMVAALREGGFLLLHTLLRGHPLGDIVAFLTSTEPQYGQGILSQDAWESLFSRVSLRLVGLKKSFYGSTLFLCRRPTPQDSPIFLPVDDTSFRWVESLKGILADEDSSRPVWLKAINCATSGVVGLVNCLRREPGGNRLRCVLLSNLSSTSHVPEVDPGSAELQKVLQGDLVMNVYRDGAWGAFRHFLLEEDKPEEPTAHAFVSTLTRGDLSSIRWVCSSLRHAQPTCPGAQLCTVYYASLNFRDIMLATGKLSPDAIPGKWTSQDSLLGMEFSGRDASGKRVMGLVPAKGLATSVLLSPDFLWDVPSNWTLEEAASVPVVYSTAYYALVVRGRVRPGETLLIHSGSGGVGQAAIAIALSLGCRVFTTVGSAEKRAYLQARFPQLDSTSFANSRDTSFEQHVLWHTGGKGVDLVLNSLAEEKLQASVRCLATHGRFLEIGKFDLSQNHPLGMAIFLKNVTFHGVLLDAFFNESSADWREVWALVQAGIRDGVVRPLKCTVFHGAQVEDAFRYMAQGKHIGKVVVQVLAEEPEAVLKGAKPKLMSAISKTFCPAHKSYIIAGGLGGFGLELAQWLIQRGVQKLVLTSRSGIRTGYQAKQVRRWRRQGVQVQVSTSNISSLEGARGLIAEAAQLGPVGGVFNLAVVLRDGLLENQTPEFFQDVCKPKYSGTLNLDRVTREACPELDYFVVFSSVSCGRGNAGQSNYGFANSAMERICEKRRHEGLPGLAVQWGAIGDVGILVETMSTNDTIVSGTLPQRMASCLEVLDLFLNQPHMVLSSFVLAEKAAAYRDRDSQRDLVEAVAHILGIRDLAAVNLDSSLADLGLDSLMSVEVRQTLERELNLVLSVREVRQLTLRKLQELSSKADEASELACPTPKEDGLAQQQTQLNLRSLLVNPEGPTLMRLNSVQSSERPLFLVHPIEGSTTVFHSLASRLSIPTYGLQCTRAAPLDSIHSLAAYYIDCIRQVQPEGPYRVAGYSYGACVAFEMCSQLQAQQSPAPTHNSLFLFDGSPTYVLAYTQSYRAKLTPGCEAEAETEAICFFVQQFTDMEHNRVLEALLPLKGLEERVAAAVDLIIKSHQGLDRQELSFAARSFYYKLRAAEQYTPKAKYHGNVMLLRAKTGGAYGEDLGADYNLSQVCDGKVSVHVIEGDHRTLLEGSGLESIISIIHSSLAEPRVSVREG
CRFR2-BP antag – blocks CRF-induced signaling of the CRF-BP/CRF-R2 complex; HEK293 CRF-R2/CRF-BP, CRF-induced calcium fluorescence; inhibition, % at 11.8 µM; 350,000 compounds, 0.59% hits; AID 588475;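 active = inhibition of the ligand-induced calcium signal above about 50% at the single tested concentration, limit read from the data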
NRP1-CendR mod – modulators of CendR peptide binding to human neuropilin-1 | O14786 | FAM-RPARPAR peptide binding to NRP-1, fluorescence polarization | inhibition, % at 25 µM | 360,000 compounds, 0.85% hits | AID 602438;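 active = inhibition or corrected inhibition above about 18%, plus a signal ratio from 0.5 to 1.5, limit read from the data, passing the limit was not always enough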
Myeloid diff 2 – myeloid differentiation induction. ER-HoxA9 myeloid progenitors, lysozyme-GFP differentiation, flow cytometry. calls only at 10 µM. 360,000 compounds, 1% hits. AID 624256;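 active = normalized GFP-positive differentiation at or above the plate's own cutoff, the solvent-only control mean plus 3 SD; inconclusive = no clear call, values can overlap the other calls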;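 also: cells exposed to compound for four days before flow analysis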
FAS-TE inh conf – confirmation of human fatty acid synthase thioesterase inhibitors. 2,300 compounds, 45% hits. shares compounds with FAS-TE inh. inhibition, % at 15 µM. recombinant FAS-TE, OMFH fluorogenic substrate, fluorescence. AID 624325;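 active = compounds inhibiting the enzyme by at least 50% at 15 µM in any one of the replicates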;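 also: 0% = enzyme with DMSO only and 100% = wells lacking enzyme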
Active calls of the source: *; i = inactive; u = inconclusive; x = not tested or not shown.

SMILES | NadD block | FAS-TE inh | CRFR2-BP antag | NRP1-CendR mod | Myeloid diff 2 | FAS-TE inh conf
C=C(C)[C@@H]1CC[C@]2(C(=O)O)CC[C@]3(C)C(CCC4[C@@]5(C)CC[C@H](O)C(C)(C)C5CC[C@]43C)C12 (stereo partly drawn) | 2.7 | 7.4 | -12.5 | -3.8 | i | x
CC(NC(=O)CC(c1ccccc1)c1cc(Cl)ccc1O)c1ccccc1 (stereo not drawn) | 0.0 | 50.3* | 52.5* | 2.7 | i | 48.1
CC[C@@]1(c2cccc(C)c2)C(=O)N(C(=O)OC)N1C(=O)OC | -1.2 | 79.2* | -0.2 | 7.4 | i | 70.5*
CC1C(=O)N(c2ccc(S(=O)(=O)N(C)C)cc2)C1(/C=C/c1ccccc1)C(=O)NC1CCCC1 (stereo not drawn) | 18.8 | 60.9* | 1.2 | -11.6 | i | 32.7
O=C(CN1C(=O)NC2(CCc3ccccc32)C1=O)c1c[nH]c2ccccc12 (stereo not drawn) | 3.8 | 3.4 | -5.3 | -9.1 | i | x
CCOC(=O)CC(NC(=O)c1cc2ccccc2oc1=O)c1cccc([N+](=O)[O-])c1 (stereo not drawn) | -5.2 | 50.4* | -3.2 | -3.6 | i | 55.3*
OCc1ccccc1-c1nc(NCC2CC2)nc2ccsc12 | 1.5 | -5.8 | x | 6.4 | i | x
COc1ccc(NS(=O)(=O)c2cccc(C(=O)NCC3(N(C)C)CCCCC3)c2)cc1 | -7.0 | -10.9 | -13.3 | -5.7 | i | x
O=C(CSc1ccc([N+](=O)[O-])cn1)Nc1ccc2c(c1)OCCO2 | -2.1 | 84.7* | 25.1 | 8.9 | i | 88.2*
O=C(NCCN1C(=O)S/C(=C\c2ccc(F)cc2)C1=O)C1CCN(S(=O)(=O)c2cccs2)CC1 | -5.3 | 21.1 | -1.7 | -1.9 | i | x
O=C(/C=C/c1ccc(Cl)cc1Cl)N1CCN(c2ccc([N+](=O)[O-])c(N3CCOCC3)c2)CC1 | 16.6 | 64.8* | -2.4 | 8.1 | i | 16.5
CCN1C(=O)[C@@H]2[C@@H](c3ccc(-c4ccc(OC)cc4)c(OC)c3)N3CCCC[C@@]3(C(=O)OC)[C@@H]2C1=O | 7.8 | 51.0* | 0.8 | -7.8 | i | -3.8
CNC(=S)N1CCN(c2nc(-c3ccc(Cl)cc3)cs2)CC1 | -4.3 | 19.9 | -0.9 | 3.1 | i | x
CC1(C)CC(CCNS(=O)(=O)c2ccccc2)(c2ccccc2)CCO1 (stereo not drawn) | -7.1 | 1.4 | 4.8 | -8.8 | i | x
Oc1ccc(CNCC2COc3ccccc3O2)cc1 (stereo not drawn) | -18.7 | -3.0 | -6.4 | 5.2 | i | x
Cc1[nH]c2ccccc2c1SCc1nnc(SCc2ccc(Cl)cc2)n1C | 4.0 | 27.4 | 4.1 | 4.4 | i | x
N#CC(CCc1ccccc1[N+](=O)[O-])(CCc1ccccc1[N+](=O)[O-])C(N)=O | -1.5 | 51.9* | 1.7 | -6.5 | i | 46.6*
Cc1ccc(S(=O)(=O)ON2C(=O)c3ccccc3C2=O)c(C)c1 | -2.8 | 75.3* | 63.1* | 1.1 | i | 93.5*
CCCCCn1c(=NC(C)=O)c(C#N)cc2c(=O)n3ccccc3nc21 | -1.9 | 61.2* | 16.4 | 1.2 | i | 23.3
Cc1ccc(C)c(C(=O)NC(C)CCc2ccccc2)c1 (stereo not drawn) | -3.8 | -2.4 | -3.3 | 4.8 | i | x
CC(C)(C)c1nc2scc(-c3cccs3)c2c(=O)o1 | -8.0 | 58.3* | -0.6 | -2.8 | i | 55.7*
CC(C)(C)c1ccc(C(=O)OCCNC(=O)c2c(Cl)nc3ccccn23)cc1 | -11.9 | 65.9* | -2.5 | 3.7 | i | 74.9*
COC(=O)N1C(=O)[C@](CC(C)C)(c2ccccc2)N1C(=O)OC | -1.4 | 85.3* | -3.9 | 6.6 | i | 87.8*
CC(C(=O)Nc1ccc(F)c(F)c1F)N(C)CCOc1ccccc1 (stereo not drawn) | 3.1 | 26.3 | 5.9 | 20.1 | i | x
CC1=C(O)C(=O)C(c2c(C)cc(C)c(Br)c2C)=C(O)C1=O | -0.5 | 68.0* | -12.3 | -12.3 | i | 78.3*
C#CCOCCOCCOCCNc1nc(N2CCN(C(=O)CCCCCCCCCCNC(=O)[C@H]([C@@H](C)CC)n3cc(CCCCN=C(N)N)nn3)CC2)nc(N2CCN(C(=O)CCCCCCCCCCNC(=O)[C@H](CCCCN)n3cc(C)nn3)CC2)n1 | x | x | -50.9 | x | x | x
O=C(Nc1nc(-c2ccc3ccccc3c2)cs1)C1CCN(S(=O)(=O)c2cccs2)CC1 | 21.5 | 87.6* | 0.6 | -9.1 | i | 6.6
Cc1cc(=O)[nH]c(SCC(=O)Nc2ncc(S(=O)(=O)c3ccc([N+](=O)[O-])cc3)s2)n1 | 10.9 | 4.9 | -4.2 | -3.9 | i | x
CN(C)C1CN(Cc2cn(Cc3ccc(Cl)cc3)nn2)S(=O)(=O)C1 (stereo not drawn) | -4.5 | -8.6 | x | 13.1 | i | x
CC1(Cc2ccc(F)cc2)C(=O)Nc2ccc(-c3cccnc3)cc21 (stereo not drawn) | -6.2 | -3.5 | x | 6.1 | i | x

Bioassay records: PubChem, several laboratories
